Screening data as filed in PubChem.
CYP2C9 inh – blockers of cytochrome P450 2C9 activity – biochemical, luminescence, ADME assay, primary screen; P11712; CYP2C9 Supersomes, luciferin-H conversion; inhibition, % at 5 µM; 96,000 tested, 20% active;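 active = blocking of liver enzyme CYP2C9 beyond about 50% at 5 µM, limit read from the data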
CD11b adhes enh – enhancers of CD11b/CD18 adhesion to fibrinogen, primary screen, K562 cells, luminescence; Integrin beta-2 (Homo sapiens) + Integrin alpha-M (Homo sapiens), P05107+P11215; ATPlite luminescence; activation, % at 10 µM; 93,000 tested, 0.07% active;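 active = 10 µM primary screen giving 50% or more activity, confirmed by 40% or more on retest at that dose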
Target sequence (P05107 whole entry, looked up, other chains not shown): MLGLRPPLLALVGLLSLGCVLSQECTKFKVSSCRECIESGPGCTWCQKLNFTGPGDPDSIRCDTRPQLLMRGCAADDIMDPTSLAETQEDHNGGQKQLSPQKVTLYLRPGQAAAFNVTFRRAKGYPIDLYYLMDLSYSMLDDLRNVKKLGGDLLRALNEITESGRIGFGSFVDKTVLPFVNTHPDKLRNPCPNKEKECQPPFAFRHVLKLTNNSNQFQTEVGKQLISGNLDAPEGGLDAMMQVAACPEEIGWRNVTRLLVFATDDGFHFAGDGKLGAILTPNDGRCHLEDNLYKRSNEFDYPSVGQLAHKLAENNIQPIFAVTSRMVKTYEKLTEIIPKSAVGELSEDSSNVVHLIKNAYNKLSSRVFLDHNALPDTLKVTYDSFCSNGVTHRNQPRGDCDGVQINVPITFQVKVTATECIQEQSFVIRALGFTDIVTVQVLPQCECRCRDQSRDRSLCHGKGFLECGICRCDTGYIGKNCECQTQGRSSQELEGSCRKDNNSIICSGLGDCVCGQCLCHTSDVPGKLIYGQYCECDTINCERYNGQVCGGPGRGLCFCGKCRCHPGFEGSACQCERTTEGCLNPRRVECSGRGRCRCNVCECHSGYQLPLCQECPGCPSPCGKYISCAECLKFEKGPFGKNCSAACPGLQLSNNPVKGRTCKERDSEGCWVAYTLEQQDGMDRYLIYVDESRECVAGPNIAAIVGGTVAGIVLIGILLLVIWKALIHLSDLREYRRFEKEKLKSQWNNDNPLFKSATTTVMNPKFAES
CYP2C19 inhib – blockers of cytochrome P450 2C19 activity – biochemical, luminescence, ADME assay, primary screen. inhibition, % at 5 µM. CYP2C19 Supersomes, luciferin-H EGE luminescence, 30 min. AID 778, 2007. 96,000 tested, 21% active. P33261;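 active = CYP2C19 inhibition above a set limit at 5 µM in the primary screen, cut at about 50% in these data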
CYP2C19 activ – human CYP2C19 activators, primary screen, biochemical, luminescence; Cytochrome P450 2C19 (Homo sapiens), P33261; recombinant CYP2C19, luciferin-H EGE luminescence; active compounds read high; 0 = fully inhibited enzyme, 1 = untreated enzyme; activation factor at 5 µM; 96,000 tested, under 10 active;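 active = activation factor of at least 2 at 5 µM in the primary screen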
CYP2C9 activ – human CYP2C9 activators, primary screen, biochemical, luminescence; recombinant CYP2C9, luciferin-H conversion; active compounds read high; factor 1 = untreated enzyme, 0 = blocked; activation factor at 5 µM; Cytochrome P450 2C9 (Homo sapiens), P11712; AID 1024, 2008; 96,000 tested, 1.4% active;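 active = activation factor of 2 or more for CYP2C9 at a 5 µM dose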
Mac1 fbg inh – inhibitors of CD11b/CD18 adhesion to fibrinogen, primary screen, K562 cells, luminescence | ATPlite luminescence; Mn2+ added to activate the integrin | inhibition, % at 10 µM | 93,000 tested, 0.54% active;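 active = primary inhibition of 50% or more at 10 µM, then 40% or more on retest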
A number is an active result; - = inactive; . = no result shown. This is a sample that favours compounds with a hit; in the whole collection about 28% have one here.

SMILES | CYP2C9 inh | CD11b adhes enh | CYP2C19 inhib | CYP2C19 activ | CYP2C9 activ | Mac1 fbg inh
O=C(COC(=O)c1ccccc1NC(=O)c1ccco1)NCC1CCCCC1 | 95 | - | 79 | - | - | -
CCOC(=O)c1ccc(NC(=O)CN2C(=O)C(CC)SC(CC)C2=O)cc1 (centres undefined) | . | - | . | . | . | -
CCn1nc(C)cc1-c1n[nH]c(=S)n1N | - | - | - | - | - | -
Cc1cc(C(=O)CSc2nc3ccc(Cl)cc3[nH]2)c(C)n1C | 93 | - | 94 | - | - | -
COCCn1c(SCC(=O)NCc2ccco2)nc2cccnc21 | - | - | 53.5 | - | - | -
O=C(O)CSc1ncnc2sc3c(c12)CCC3 | - | . | - | - | - | .
CN(CC(=O)Nc1ccncc1)S(=O)(=O)c1ccc(Cl)cc1 | 80.1 | - | 100.0 | - | - | -
O=C(CCC(=O)N(CC(=O)NC1CCCCC1)c1ccc2c(c1)OCO2)Nc1ccccn1 | - | - | - | - | - | -
Cc1ccc(C23CC4CC(CC(C(=O)N5CCOCC5)(C4)C2)C3)cc1 | 56.7 | - | 76.5 | - | - | -
N#Cc1cc(C(=O)c2cc(Br)ccc2O)cn(C2CC2)c1=O | - | - | 51 | - | - | -
CSc1nc(N)nc(SCC(=O)OC(C)C)c1C#N | 57 | - | - | - | - | -
Cc1ccc(-c2csc3ncnc(SCC(=O)NCc4ccc5c(c4)OCO5)c23)cc1 | 57 | . | - | - | - | .
COc1ccc(-c2cc(C(F)(F)F)nc(SCCC(=O)NCc3ccccc3)n2)cc1 | - | - | - | - | - | -
Cc1cc2nnn(-c3nnc(-c4ccccc4)c4ccccc34)c2cc1C | - | - | - | - | - | -
O=C(CSc1nnc(-c2csc3c2CCCC3)o1)Nc1ccccc1 | - | - | - | - | - | -
CCN(CC)C(=O)C1CCCN(c2ccc([N+](=O)[O-])cc2/C=N/NC(=O)c2cccc(O)c2)C1 (centres undefined) | 93.2 | - | 89.2 | - | - | -
COc1cccc(OCCNC(=O)c2cccc(OC)c2)c1 | - | - | 97 | - | - | -
Cc1cccc(C)c1NC(=S)NN(Cc1ccccc1)c1ccccc1 | - | - | - | - | - | -
CCOC(=O)c1c(C)[nH]c(C)c1-c1ccccc1OC | - | . | 67 | - | - | .
CCCCc1nc(N2CCOCC2)c(C#N)c2c1COC(C)(C)C2 | 73.2 | - | 86.8 | - | - | -
CCn1c(COc2ccccc2OC)nnc1SCC#N | - | - | - | - | - | -
CCOc1ccc(N(CC(=O)O)S(=O)(=O)c2ccc(OC)c(OC)c2)cc1 | - | - | - | - | - | -
O=C(c1ccc2c(c1)OCO2)N1CCN(c2ccc(F)cc2)CC1 | - | - | 84 | - | - | -
COc1ccc(NC(=O)CN2CCN(C3c4ccccc4-c4ccccc43)CC2)cc1 | 94.7 | - | 58.7 | - | - | -
O=S(=O)(NCC1CCCO1)c1ccc2c(c1)OCCO2 (centres undefined) | - | . | - | - | - | .
SMILES | CYP2C9 inh | CD11b adhes enh | CYP2C19 inhib | CYP2C19 activ | CYP2C9 activ | Mac1 fbg inh
O=c1[nH]c(Nc2ccc(F)cc2)cc2ccccc12 | 78 | - | 86 | - | - | -
CCOc1cccc(C(=O)NC2CCCCC2)c1 | - | - | 68 | - | - | -
CN(C)CC(C)(C)CNC(=O)c1cc(=O)c2ccccc2o1 | - | - | - | - | - | -
C/C(N)=C(/C#N)C(=O)CSc1nc(C2CCCCC2)n(-c2ccccc2)n1 | 77 | - | - | - | - | -
c1ccc2c(c1)ncn2CCCOc1ccc2c(c1)CCC2 | - | - | - | - | - | -
CC(C)(C)C1CCc2c(sc(N)c2C(N)=O)C1 (centres undefined) | - | - | 63.1 | - | - | -
Cn1cccc1C(=O)c1ccc(Cl)cc1Cl | - | - | - | - | - | -
CC(C)(C)n1nnnc1C(c1ccc(Cl)cc1)N1CCCc2ccccc21 (centres undefined) | 76 | - | 84 | - | - | -
O=C(CSc1ncn[nH]1)NCCc1ccccc1 | - | - | - | - | - | -
COc1ccc(NC(=O)CCC2CCCC2)cc1OC | - | - | 95 | - | - | -
Cc1cc(C)c(S(C)(=O)=O)c(S(=O)(=O)c2ccc(Cl)cc2)n1 | - | - | - | - | - | -
O=C(CCN1C(=O)COc2ccccc21)N1CCCCC1 | - | - | - | - | - | -
O=C(NCc1ccc2c(c1)OCO2)C1CCN(c2ccc(S(=O)(=O)N3CCCC3)cc2)CC1 | 62.7 | - | - | - | - | -
CC(Sc1nncn1C)C(=O)Nc1nnc(C(C)C)s1 (centres undefined) | - | - | - | - | - | -
CCOc1ccc(Nc2nc(Cc3nnc(SCC(=O)c4ccc(C)c(C)c4)o3)cs2)cc1 | - | - | - | - | - | -
COc1ccc(S(=O)(=O)Nc2nc3n(n2)C(c2ccc(Cl)cc2)CC(=O)N3)cc1 (centres undefined) | - | - | - | - | - | -
O=c1c2cc3c(cc2[nH]c(=S)n1Cc1ccco1)OCO3 | - | - | 78 | - | - | -
c1cn(-c2ncnc3sc4c(c23)CCCC4)cn1 | - | - | - | - | - | -
CCOC(=O)c1sc2ncn(C(CC)C(=O)OCC)c(=O)c2c1C (centres undefined) | 83.0 | - | 60.0 | - | - | -
NC12CC3CC(C1)CC(CO)(C3)O2 | - | - | - | - | - | -
Cc1ccccc1CS(=O)(=O)CCC(=O)NCCCN1CCN(c2ccccc2F)CC1 | - | . | - | - | - | .
CCn1c(C)nc2cc(S(=O)(=O)C(F)(F)C(F)C(F)(F)F)ccc21 (centres undefined) | - | - | - | - | - | -
CCOC(=O)c1ccc(NC(=O)N2CCc3ccccc32)cc1 | - | - | - | - | - | -
COc1ccc(-c2noc(CCC(=O)NCCCN3CCC(C)CC3)n2)cc1 | - | - | - | - | - | -
CC1CCCC(C)N1C(=O)CSc1nnnn1-c1cccc2c1CCCC2 (centres undefined) | - | . | - | - | - | .
SMILES | CYP2C9 inh | CD11b adhes enh | CYP2C19 inhib | CYP2C19 activ | CYP2C9 activ | Mac1 fbg inh
CCOc1ccc(CCNC(=O)CCN2C(=O)COc3ccccc32)cc1OCC | - | . | - | - | - | .
CCOC(=O)c1cn(CC)c2ccc(Br)cc2c1=O | - | - | - | - | 2 | -
CC(Oc1ccc(Cl)cc1)c1ccnn1S(=O)(=O)c1ccccc1 (centres undefined) | - | - | 82 | - | - | -
CC(C)OC(=O)CSc1nnc(-c2ccccn2)n1-c1ccccc1 | - | - | - | - | - | .
CC(C)c1ccc(S(=O)(=O)N2CCN(CCC(=O)Nc3ccc(N(C)C)cc3)CC2)cc1 | - | - | - | - | - | -
COc1cc(NS(=O)(=O)c2ccc(Br)cc2)c(OC)cc1NC(=O)c1ccco1 | 100.0 | - | 97.5 | - | - | -
